Compounds with a hit are over-represented: about 3.6% of the library has one in this group of screens.
Pf apPOL block – Pf-apPOL inhibitors, biochemical, fluorescence. Plasmodium falciparum apicoplast DNA polymerase (apPOL). Recombinant Pf-apPOL, molecular beacon fluorescence, 1.5 h. inhibition, % at 10 µM. hit rate 0.25% among 210,000. AID 1794808, 2022
mHTT-CaM PPI inh – mutant huntingtin-calmodulin interaction inhibitors – biochemical, AlphaScreen, primary screen; P42858; AID 1671202, 2021; hit rate 3.6% among 190,000; inhibition, % at 15 µM; AlphaScreen His-mHTT/GST-CaM binding, luminescence;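 further: 0% = both proteins with DMSO and 100% = one protein alone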
* = called active by the depositor. No stated cut-off is given here; in the data, active means inhibition above about 50%; inactive means the rest.

Results for Cc1nc(-c2cn(C)c3ncccc23)sc1C(=O)N1CCN(c2ccccc2)CC1 ?
Pf apPOL block: -6; mHTT-CaM PPI inh: 55*

Results for OC(CN1CCOCC1)Cn1c2ccc(Br)cc2c2cc(Br)ccc21 (stereo not drawn) ?
Pf apPOL block: -14; mHTT-CaM PPI inh: 91*

How did O=C(NCc1cccnc1)c1cc2sccc2n1CC1CC1 do in these assays?
Pf apPOL block: -4; mHTT-CaM PPI inh: 44

Results for Cc1cc(C)n(CC(=O)N2CC3CC2CC3NC(=O)c2ccccc2)n1 (stereo not drawn) ?
Pf apPOL block: -1; mHTT-CaM PPI inh: -3

Results for Oc1oc(-c2ccc(Br)cc2)nc1C=Nc1cccnc1 ?
Pf apPOL block: 0; mHTT-CaM PPI inh: 4

What do the screens show for `O=C1Nc2ccc(Br)cc2/C1=C\c1c(Cl)cccc1Cl`?
Pf apPOL block: 3; mHTT-CaM PPI inh: 100*

Results for O=[N+]([O-])/C=C/c1ccc(-c2ccc(Cl)cc2)o1 ?
Pf apPOL block: 4; mHTT-CaM PPI inh: 84*

What do the screens show for `O=C(Nc1ccc(N2CCCC2=O)cc1)c1ccc2nsnc2c1`?
Pf apPOL block: 0; mHTT-CaM PPI inh: -1

How did CCNC(=O)c1cc2sc(C)cc2n1CC do in these assays?
Pf apPOL block: -6; mHTT-CaM PPI inh: -2

How did COc1cccc2c1C(=O)c1c(O)c3c(c(O)c1C2=O)CC(O)(C(=O)CO)CC3OC1CC(N)C(O)C(C)O1 (stereo not drawn) do in these assays?
Pf apPOL block: inactive

Results for O=C(O)c1ccc(N=Cc2cc(Br)ccc2O)cc1 ?
Pf apPOL block: 1; mHTT-CaM PPI inh: 1

Results for COc1cccc(CNC(=O)N2CCCC2c2cc(C)no2)c1 (stereo not drawn) ?
Pf apPOL block: -3; mHTT-CaM PPI inh: -6

Results for CCCCN(CC)S(=O)(=O)c1ccc(C(=O)Nc2nc(-c3ccccn3)cs2)cc1 ?
Pf apPOL block: -7; mHTT-CaM PPI inh: 96*

What do the screens show for `CC(C)C1C(=O)N(Cc2cn(CCC3OCCO3)nn2)CCS(=O)(=O)N1Cc1ccc(-c2cccc(N(C)C)c2)cc1` (stereo not drawn)?
Pf apPOL block: -1; mHTT-CaM PPI inh: 68*

What do the screens show for `O=[N+]([O-])c1ccc2cc(Br)c3ccccc3c2c1`?
Pf apPOL block: 2

What do the screens show for `O=c1[nH]c(-c2ccc(F)cc2)cn1-c1ccc(Br)cc1`?
Pf apPOL block: 0; mHTT-CaM PPI inh: 6

What do the screens show for `O=C(NC1CCCCCC1)C1CCN(c2cncnc2N2CCCC2)CC1`?
Pf apPOL block: 1; mHTT-CaM PPI inh: 5

How did COc1ccc(OC)c(C=C2SC(=S)N(C(CC(=O)O)C(=O)O)C2=O)c1 (stereo not drawn) do in these assays?
Pf apPOL block: -6; mHTT-CaM PPI inh: 5

Results for OC(COCCC12CC3CC(CC(C3)C1)C2)CN1CCN(c2ccccn2)CC1 (stereo not drawn) ?
Pf apPOL block: 2; mHTT-CaM PPI inh: 37

How did CNC(=O)C1CCCN(c2cnn(Cc3ccccc3)c(=O)c2)C1 (stereo not drawn) do in these assays?
Pf apPOL block: -1; mHTT-CaM PPI inh: -2

Results for COc1ccc(CCNC(=O)c2nc(-c3cccc(F)c3)n3c2CCCCC3)cc1OC ?
Pf apPOL block: 5; mHTT-CaM PPI inh: 51*

How did Clc1ccc(-c2nnc(/C=C/c3cccc4ccccc34)o2)c(Cl)c1 do in these assays?
mHTT-CaM PPI inh: -17

Results for Cc1ccc(-c2nc3cc(C)ccn3c2NC(=O)C(Cl)Cl)cc1 ?
Pf apPOL block: -1; mHTT-CaM PPI inh: 57*

How did O=C(c1c[nH]c2ccccc12)N1CCC2(CC1)NC(=O)N(Cc1ccccc1)C2=O do in these assays?
Pf apPOL block: 2; mHTT-CaM PPI inh: 62*

What do the screens show for `O=C(NC1CCCCNC1=O)c1ccc(N2CC3CC(C2)c2cccc(=O)n2C3)c([N+](=O)[O-])c1` (stereo not drawn)?
Pf apPOL block: -3; mHTT-CaM PPI inh: -2

What do the screens show for `COc1ccc(CNC(=O)c2cc3c(s2)CN(C(C)C)C3)cc1`?
Pf apPOL block: -4; mHTT-CaM PPI inh: -3

How did CCOc1ccc(C(=O)Nc2cccnc2)cc1Cl do in these assays?
Pf apPOL block: -8; mHTT-CaM PPI inh: 3

Results for CC(=O)N1CCc2[nH]c3ccc(C(=O)NCc4ccc(F)cc4)cc3c2C1 ?
Pf apPOL block: 4; mHTT-CaM PPI inh: 72*

What do the screens show for `Cc1ccc(C(=O)O/N=C(\N)c2cccnc2)cc1`?
Pf apPOL block: -2; mHTT-CaM PPI inh: inactive

What do the screens show for `COc1ccccc1NC(=O)c1cc(S(=O)(=O)N2CC(C)CC(C)C2)ccc1F` (stereo not drawn)?
Pf apPOL block: -2; mHTT-CaM PPI inh: -3

Results for NC(=O)c1c(Nc2ccccc2Cl)sc(C(=O)c2ccccc2)c1N ?
Pf apPOL block: -4; mHTT-CaM PPI inh: 86*

How did COc1cc2c(cc1NC(=O)COc1ccccc1F)oc1ccccc12 do in these assays?
Pf apPOL block: -1; mHTT-CaM PPI inh: -8

What do the screens show for `C=CCNC(=O)C1c2ccccc2C(=O)N(C2CC2)C1c1cccc(C)c1` (stereo not drawn)?
Pf apPOL block: 5; mHTT-CaM PPI inh: 0

How did CC(C)CNC(=O)C1CC(=O)N(Cc2cccc(Br)c2)C1 (stereo not drawn) do in these assays?
Pf apPOL block: -2; mHTT-CaM PPI inh: 0

Results for Cc1ccc(Cc2nc(-c3cccc(-c4ccn[nH]4)c3)no2)cc1 ?
Pf apPOL block: 0; mHTT-CaM PPI inh: 6

What do the screens show for `COc1cc(OC)c(OC)cc1/C=C1\Cc2ccccc2C1=O`?
Pf apPOL block: -5; mHTT-CaM PPI inh: 0

Results for COc1ccccc1NC(=O)c1c(NCc2ccccn2)sc2c1CCC(C)C2 (stereo not drawn) ?
Pf apPOL block: -16; mHTT-CaM PPI inh: 46

How did COc1ccccc1N(CC(=O)Nc1cccc(C(C)=O)c1)S(=O)(=O)c1ccccc1 do in these assays?
Pf apPOL block: -4; mHTT-CaM PPI inh: 10

What do the screens show for `CCOc1ccc(-c2cn3ccn(-c4ccc5c(c4)CCC5)c(=O)c3n2)cc1`?
Pf apPOL block: -7; mHTT-CaM PPI inh: -2

How did O=C(Cn1cnc([N+](=O)[O-])n1)Nc1cc(C(F)(F)F)ccc1Cl do in these assays?
Pf apPOL block: 2; mHTT-CaM PPI inh: 0

How did Cc1[nH]c2ccccc2c1C(c1ccco1)c1c(C)[nH]c2ccccc12 do in these assays?
Pf apPOL block: -4; mHTT-CaM PPI inh: 55*

Results for CN(C)c1cccc(C(=O)N2CCC(CCOc3ccc(F)cc3)CC2)c1 ?
Pf apPOL block: -2; mHTT-CaM PPI inh: 93*

What do the screens show for `O=C(Nc1c2c(nn1-c1ccc(F)cc1)CSC2)c1ccco1`?
Pf apPOL block: -7; mHTT-CaM PPI inh: 79*

What do the screens show for `Cc1ccc(C)c(N2CCN(C(=O)c3ccc(-c4nccnc4N(C)C)cc3)CC2)c1`?
Pf apPOL block: -4; mHTT-CaM PPI inh: 94*

Results for O=C(Nc1ccc(F)cc1)c1csc(CN2CCN(c3ccccc3)CC2)n1 ?
Pf apPOL block: -2; mHTT-CaM PPI inh: -2

What do the screens show for `Cn1cnc(S(=O)(=O)N2CCCCC2c2nncn2CC2CC2)c1` (stereo not drawn)?
Pf apPOL block: 5; mHTT-CaM PPI inh: 3

What do the screens show for `CCOc1ccc(/C=C2/C(=O)ON=C2C)cc1Br`?
Pf apPOL block: 0; mHTT-CaM PPI inh: 48

Results for CCC(=O)Nc1cccc(-c2noc(C3CCCN(C(=O)c4ccc(F)c(F)c4)C3)n2)c1 (stereo not drawn) ?
Pf apPOL block: 0; mHTT-CaM PPI inh: 5

What do the screens show for `Cc1cccc(NC(=O)c2ccc(F)cc2)c1C`?
Pf apPOL block: -1; mHTT-CaM PPI inh: -10

How did Cc1c(NC(=O)c2ccc([N+](=O)[O-])cc2Cl)cccc1-c1nc2ncccc2o1 do in these assays?
Pf apPOL block: -416; mHTT-CaM PPI inh: 7
